# Measured values reported in PubChem BioAssay AID504832 (National Center for Advancing Translational Sciences (NCATS), 2011).
# The whole screen tested about 310,000 compounds, of which about 18,000 (5.8%) were called active. Not shown: some 22% with an inconclusive outcome. This excerpt belongs to a sample that is enriched for actives. Values without a mark were called inactive. The call rests on the fitted dose curve; in most records, active means well fitted inhibition curve with a large enough effect; inconclusive means small, poorly fitted or top-dose-only effect, or another doubt; inactive means no such curve, though single readings can be large or run the other way.
# Assay: Primary qHTS for delayed death inhibitors of the malarial parasite plastid, 48 hour incubation
# Settings: P. falciparum luciferase growth in erythrocytes; series mostly up to 28.7 µM; activity change, negative = inhibition: at the top concentration
# Method in brief: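 Erythrocytes infected with P. falciparum carrying an integrated firefly luciferase reporter (2% hematocrit, 0.1% parasitemia final) were exposed to compounds in RPMI 1640 with 0.5% Albumax at 37 C, 5% CO2. Growth inhibition was scored as reduced luminescence.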
# On the % scale 0 is the no-effect control and ±100 the full control effect; potency means the concentration at half of the fitted maximal effect.
SMILES,"activity change, negative = inhibition",Potency
CC1CCN(c2nc3c(c(=O)[nH]c(=O)n3C)n2CCCc2ccccc2)CC1,–,11.7 µM (active)
CCOc1ccc(NC(=O)C(C)N2C(=O)c3ccccc3C2=O)cc1 (stereo not drawn),7.81%,–
C=CCN1C2CCCC1CC(NC(=S)Nc1cccc(OC)c1)C2 (stereo not drawn),-19.1%,–
C[C@@H]1NC(=O)[C@@]2(C)[C@@H](c3ccccc3)[C@H]3COc4ccccc4[C@@H]3N2C1=O,5.3%,–
CCn1c(COc2ccccc2)nnc1SCC(=O)NCc1ccco1,3.66%,–
O=C(c1cc2sccc2n1Cc1ccc(F)cc1)N1CCc2ccccc21,–,14.7 µM (active)
O=[N+]([O-])c1ccc(NC(=S)N2CCN(c3ccccn3)CC2)cc1,7.82%,–
CCCC1=Nc2cc(C(=O)NCc3ccco3)ccc2Sc2ccccc21,–,4.65 µM (active)
COc1cccc(C(=O)Nc2nnc(S(=O)(=O)N3CCCCC3)s2)c1,11.5%,–
CC1CCCN(CC(=O)Nc2cc(Cl)ccc2Oc2ccccc2)C1 (stereo not drawn),–,14.7 µM (active)
C[n+]1ccccc1C1CCCC/C1=N\Nc1ccc([N+](=O)[O-])cc1[N+](=O)[O-] (stereo not drawn),–,3.7 µM (active)
COc1cccc(C(=O)N2CCCC(CCC(=O)NCc3ccc(F)c(F)c3)C2)c1 (stereo not drawn),-0.317%,–
CN(c1ccccc1)S(=O)(=O)c1cccc(C(=O)NNC(=O)c2ccncc2)c1,-4.87%,–
CSCC[C@H](NC(=O)N1CCn2c1nc1ccccc12)C(=O)NC1CCCCC1,-18.4%,–
COCCNc1nnc(SCC(=O)NNC(=O)c2ccco2)s1,-15%,–
COc1ccc2nc(NC3=NCN(CC4CCCO4)CN3)nc(C)c2c1 (stereo not drawn),–,11.7 µM (active)
O=c1ccc(-c2ccc(S(=O)(=O)Nc3ccccc3)o2)n[nH]1,18.2%,–
CNS(=O)(=O)c1ccc(NC(=O)C2CC(=O)N(c3ccc(Cl)cc3)C2)cc1 (stereo not drawn),-7.43%,–
COc1cccc(NC(=O)c2nn(-c3ccc(OC)cc3OC)c(=O)c3ccccc23)c1,21.4%,–
COCCNC(=O)c1ccc(S(=O)(=O)c2ccc(Cl)cc2)c(NC(C)=O)c1,0.449% [at 0.00184 µM],–
COC(=O)CN(C(=S)Nc1ccc(Cl)cc1)C1CC(=O)N(c2ccc(OC)cc2)C1=O (stereo not drawn),-15%,–
CCCN(CC(=O)Nc1ccccc1C)C(=O)c1cc(=O)[nH]c2ccccc12,17.1%,–
O=C(Nc1ccccc1C(=O)NCC1CCCO1)c1ccccc1F (stereo not drawn),-13.4%,–
COc1cccc(NS(=O)(=O)c2ccc(-c3coc(C)n3)cc2)c1,43%,–
CCN(CC)CCC(c1cc(OC)c(OC)c(OC)c1)c1c(OC)cc(OC)c2c(-c3ccccc3)cc(=O)oc12 (stereo not drawn),–,3.29 µM (active)
COc1ccccc1C(=O)NC(CCSC)C(=O)NNC(=O)c1ccccc1C (stereo not drawn),6.75%,–
Cc1ccc(CCNC(=O)c2ccc3nc4ccccc4c(=O)n3c2)cc1,7.18%,–

SMILES,"activity change, negative = inhibition",Potency
COc1cc(NS(=O)(=O)c2ccc(NC(=S)NC(=O)c3ccc(Br)cc3)cc2)ncn1,12.6%,–
Cc1ccc(CN(C)Cc2cc(=O)oc3cc(C)c(Cl)cc23)cc1,-1.04%,–
Cc1ccc(NC(=O)C2CCN(S(=O)(=O)c3ccc4c(c3)NC(=O)CO4)CC2)cc1C,-17.5%,–
O=C(NC(=S)NC1CCCCC1)c1ccc(Cl)cc1,-16.1%,–
COc1ccc(C(=O)NC2CC2)cc1OC1CCN(C/C=C/c2ccccc2)CC1,-28.2%,–
CCN1CCCC1CNC(=O)c1cc2cc(OC)c(OC)cc2[nH]1 (stereo not drawn),-23.7%,–
CCOC(=O)c1c(C)[nH]c(C(=O)OCC(=O)c2ccc(OC)cc2OC)c1C,50.2%,–
O=C1CN(C(=O)c2cc(F)cc(F)c2)c2ccccc2N1,7.56%,–
CC(NCc1cccs1)C(=O)Nc1cc(Cl)cc(Cl)c1 (stereo not drawn),-12.9%,–
COC(=O)Cn1c(O)c(N=NC(=O)OC)c2ccccc21,22.9%,–
O=C(Cc1ccc(Cl)c(Cl)c1)Nc1ccc(SC(F)F)cc1,-93.2%,–
Cc1nc(Cl)c2oc3ccccc3c2n1,-21%,–
COc1cc(C(=O)NNC(=O)CN2C(=O)NC3(CCCC3)C2=O)cc(OC)c1OC,-15%,–
COc1ccc(CC(=O)NC(C)CCc2ccccc2)cc1 (stereo not drawn),-23%,–
Cc1ccc(NC(=O)CSc2cccc3cccnc23)c(C)c1,-28%,–
CCNC(=S)N(CCN(CC)CC)Cc1cc2cc3c(cc2[nH]c1=O)OCCO3,-16.8%,–
COCCOC(=O)c1[nH]c2c(c1C)C(=O)CC(c1ccc(OC)cc1)C2 (stereo not drawn),10.8%,–
COC(=O)c1ccc2c(C(C)(C)O)c(C(C)(C)O)[nH]c2c1,24.6%,–
O=C(CNC(=O)c1ccc(Br)o1)Nc1ccccc1,5.96%,–
CC1CCCN(S(=O)(=O)c2ccc(N(C(=O)c3cnccn3)C(C(=O)NC3CCCCC3)c3cccs3)cc2)C1 (stereo not drawn),–,11.7 µM (active)
COc1cccc(N2CC(NC(=O)c3ccc4ccccc4c3)CC2=O)c1 (stereo not drawn),1.12%,–
COc1ccc(Cl)cc1C(=O)NCC#N,-5.62%,–
Cc1ccc(C(=O)N2CC(=O)Nc3ccc(F)cc3C2c2ccc(F)cc2)cc1 (stereo not drawn),-27.6%,–
CC(C)n1ncc2c(C(=O)Nc3ccc(CC#N)cc3)cc(C3CC3)nc21,–,14.7 µM (active)
Cc1ccc(C(=O)CSc2nnc(Cn3nnc4ccccc43)n2C)cc1,3.53%,–
COCCCn1c(SCc2cccc(OC)c2)nc2cc(OC)c(OC)cc2c1=N,–,2.62 µM (active)
